High-throughput results (PubChem BioAssay)
Hits are enriched below; roughly 3.1% of the tested compounds scored in any of these assays.
Calb FLC: affects C. albicans growth with fluconazole. 0.57% of 300,000 active. C. albicans CaCi-2 (fluconazole-resistant clinical isolate) + fluconazole, Alamar Blue growth, 48 h. growth inhibition, % (test concentration not listed);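 active = growth inhibition above about 58% in most replicates, limit read from the data, passing the limit was not always enough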;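 also: all wells also contain fluconazole at 8 µg/ml as a sub-toxic cotreatment; 0% = median of DMSO wells and 100% = median of geldanamycin control wells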
FAS-TE inh: FAS thioesterase (human) inhibition; inhibition, % at 15 µM; recombinant FAS-TE, OMFH fluorogenic substrate, fluorescence endpoint; 0.67% of 360,000 active; AID 602261;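 active = compounds whose normalised, plate-corrected inhibition of enzyme fluorescence in the single-dose primary screen is 50% or more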;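 also: 0% = DMSO with enzyme and 100% = substrate without enzyme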
SUMO Mot1 rescue: SUMOylation pathway inhibition by Mot1-301 growth rescue. 1% of 320,000 active. growth rescue, % at 18.8 µM. AID 2716. S. cerevisiae Mot1-301 growth rescue, ATP luminescence, 38.5C; percent above DMSO median, 100 means doubled;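 active = every valid replicate shows activation above 250% relative to neutral control wells; inactive = the rest, any valid replicate at or below 250%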;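 also: OY570 slx delta 5 strain wells were the positive control but not used for scaling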
ATG4B inh: ATG4B (human) cysteine protease inhibition. Q9Y4P1. ATG4B cleavage of LC3-PLA2, NBD-HPC fluorescence, 1 h. inhibition, % at 8.33 µM. 0.51% of 340,000 active; in the data active = inhibition above about 40%
Target sequence (Q9Y4P1 whole entry, looked up): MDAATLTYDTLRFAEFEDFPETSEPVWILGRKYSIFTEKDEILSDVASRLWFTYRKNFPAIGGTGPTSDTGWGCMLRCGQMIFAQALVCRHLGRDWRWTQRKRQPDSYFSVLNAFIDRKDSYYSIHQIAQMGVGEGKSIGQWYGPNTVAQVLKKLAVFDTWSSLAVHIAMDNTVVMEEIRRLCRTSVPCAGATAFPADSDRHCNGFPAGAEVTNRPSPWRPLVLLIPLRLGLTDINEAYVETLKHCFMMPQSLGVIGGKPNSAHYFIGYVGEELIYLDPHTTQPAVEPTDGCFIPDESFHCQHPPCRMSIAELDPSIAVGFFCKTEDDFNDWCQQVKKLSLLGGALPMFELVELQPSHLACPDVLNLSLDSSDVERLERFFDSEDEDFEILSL
NadD block: inhibitors of Staphylococcus aureus NadD. AID 602399. 0.78% of 360,000 active. purified NadD enzyme, colorimetric absorbance read-out. inhibition, % at 20 µM; in the data active = inhibition above about 26%
Mot1 SUMO dose: inhibits SUMO pathway, affecting Mot1-301 yeast growth | shares compounds with SUMO Mot1 rescue | S. cerevisiae Mot1-301 galactose growth, ATP luminescence, 24 h; -100 = growth of slx-deleted rescue strain | growth activity, percent, % at 42 µM | 2,300 tested, under 10 active | AID 493004;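 active = Signal drops as the depositor expects, and the fitted half-maximal dose is no more than ten times the top valid tested dose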;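 also: more negative values mean stronger growth rescue toward the control strain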
* = called active by the depositor; [ ] = another dose, or the depositor's remark.

`O=C(O)c1cccc(-c2ccccc2)c1O` gave FAS-TE inh -4.0, ATG4B inh -1.2 and NadD block -0.5.
For Cc1cc(C(=O)OCC(=O)N(CC(C)C)c2c(N)n(Cc3ccccc3)c(=O)[nH]c2=O)c(C)o1 the results were Calb FLC 1.5, FAS-TE inh -0.3, SUMO Mot1 rescue 16.2, ATG4B inh 3.9 and NadD block 5.2.
For Cc1n[nH]c(C)c1S(=O)(=O)N(CC(=O)NC1CCCC1)c1ccc(C(C)C)cc1 the results were Calb FLC 2.8, FAS-TE inh 6.9, SUMO Mot1 rescue 633.9*, ATG4B inh -11.1, NadD block -4.2 and Mot1 SUMO dose -0.5[21 µM].
CN(C)C(=O)CNC(=O)C1CCCCC1 was read as Calb FLC -2.1, FAS-TE inh -9.6, SUMO Mot1 rescue active, ATG4B inh 3.8, NadD block -7.2 and Mot1 SUMO dose 0.1.
Cc1ccc(S(=O)(=O)NCC(C)n2cncn2)cc1 (configuration not stated) was read as Calb FLC -0.9, FAS-TE inh -7.1, SUMO Mot1 rescue 532.6*, ATG4B inh -3.6, NadD block -0.5 and Mot1 SUMO dose 0.6.
`CCOC(=O)[C@@H]1[C@H]2COc3cc(OC)ccc3[C@@H]2N2C(=O)N(c3ccc(Cl)cc3)C(=O)[C@@]12C` gave Calb FLC -5.5, FAS-TE inh 20.5, SUMO Mot1 rescue 1.7, ATG4B inh -5.8 and NadD block -15.6.
Screening CSc1ccccc1-c1nc(-c2ccncc2)no1 returned Calb FLC 3.4, FAS-TE inh 5.8, SUMO Mot1 rescue 717.8*, ATG4B inh 7.6, NadD block -7.5 and Mot1 SUMO dose 0.2.
For Cc1ccc(NC(=O)Cn2nc(C)c([N+](=O)[O-])c2C)cc1Cl the results were Calb FLC -26.7, FAS-TE inh 18.9, ATG4B inh 5.7 and NadD block -8.6.
Screening CCOC1=C2[C@@H](CN(S(=O)(=O)c3ccccc3)[C@H]2c2ccccc2)[C@H]2C(=O)N(c3ccccc3)C(=O)[C@H]2C1 returned FAS-TE inh 22.5 and NadD block -5.5.
NC(=O)CC(NC(=S)NCc1ccccc1)C(=O)O (configuration not stated) was read as Calb FLC -1.7, FAS-TE inh -10.3, SUMO Mot1 rescue 582.5*, ATG4B inh -4.7, NadD block 8.4 and Mot1 SUMO dose 0.3.
For CC[n+]1c(/C=C/N(C)c2ccccc2)n(-c2ccccc2)c2ccc(-c3nc4ccccc4s3)cc21 the results were Calb FLC 116.4*, FAS-TE inh -9.3, SUMO Mot1 rescue 501.4*, ATG4B inh 0.5, NadD block 31.9* and Mot1 SUMO dose -0.6.
`CCCOc1ccc([N+](=O)[O-])c(N)c1` gave Calb FLC 26.8, FAS-TE inh -2.3, SUMO Mot1 rescue 788.4*, ATG4B inh -1.7, NadD block -7.4 and Mot1 SUMO dose 0.3.
For CC(C)C[C@H]1CN([C@@H](CC(C)C)CN2CCCC2CN2C(=S)NC[C@@H]2Cc2ccc(O)cc2)C(=S)N1CC1CCCCC1 (some centres not stated) the results were FAS-TE inh -101.9 and NadD block 28.5.
`Cc1ccccc1-n1ncc2c([N+](=O)[O-])cc([N+](=O)[O-])cc21` gave Calb FLC inconclusive, FAS-TE inh 16.5, SUMO Mot1 rescue 420.6*, ATG4B inh -12.6, NadD block -9.5 and Mot1 SUMO dose -0.7.
CCn1cnc2sc(-c3ccccc3)cc2c1=O was read as Calb FLC 6.6, FAS-TE inh -1.3, SUMO Mot1 rescue 412.3*, ATG4B inh -10.3, NadD block 4.2 and Mot1 SUMO dose -0.8.
Screening C=CCNC(=O)NC(=O)COC(=O)CCCSc1nc2ccccc2[nH]1 returned Calb FLC -14.5, FAS-TE inh -8.0, SUMO Mot1 rescue 611.9*, ATG4B inh -0.9, NadD block -3.0 and Mot1 SUMO dose 0.0.
Screening Cc1ccc(N2C(=O)N(CC(=O)Nc3ccc(C)cc3Cl)C(=O)C2C)cc1 (configuration not stated) returned Calb FLC -1.5, FAS-TE inh 6.8, SUMO Mot1 rescue 25.3, ATG4B inh 3.4 and NadD block 0.0.
For Cc1ccnc(NS(=O)(=O)c2ccc(N3C(=O)c4ccccc4C3=O)cc2)n1 the results were Calb FLC inconclusive, FAS-TE inh -7.7, SUMO Mot1 rescue -8.7, ATG4B inh 1.2 and NadD block 1.3.
Screening CCOC(=O)CNC(=O)c1cccnc1 returned Calb FLC -2.0, FAS-TE inh -6.5, SUMO Mot1 rescue active, ATG4B inh -3.2, NadD block -7.1 and Mot1 SUMO dose -0.1.
